A number with no mark means an inactive call. Inconclusive results are not listed. Activity calls are given as the source filed them. Calls come from the whole dose curve.
These compounds were tested against Acetylcholinesterase (Homo sapiens) (UniProt P22303) (assay: Acetylcholinesterase (AChE) small molecule antagonists: colormetric cell-based qHTS assay (AID 1347395; note: nearly all actives have a fitted effect of over 30% in size)). Settings: SH-SY5Y cells AChE activity, colorimetric (Ellman); series mostly up to 115 µM; activity, negative = inhibition: at the top concentration.
In short: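 AChE inhibition read colorimetrically via DTNB–thiocholine in SH-SY5Y cells. Compound 30 min, substrate 90 min, both 37 C.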
% is set by controls: 0 for no effect and ±100 for the full control effect.

Sequence of Acetylcholinesterase (Homo sapiens) (P22303 whole entry, looked up): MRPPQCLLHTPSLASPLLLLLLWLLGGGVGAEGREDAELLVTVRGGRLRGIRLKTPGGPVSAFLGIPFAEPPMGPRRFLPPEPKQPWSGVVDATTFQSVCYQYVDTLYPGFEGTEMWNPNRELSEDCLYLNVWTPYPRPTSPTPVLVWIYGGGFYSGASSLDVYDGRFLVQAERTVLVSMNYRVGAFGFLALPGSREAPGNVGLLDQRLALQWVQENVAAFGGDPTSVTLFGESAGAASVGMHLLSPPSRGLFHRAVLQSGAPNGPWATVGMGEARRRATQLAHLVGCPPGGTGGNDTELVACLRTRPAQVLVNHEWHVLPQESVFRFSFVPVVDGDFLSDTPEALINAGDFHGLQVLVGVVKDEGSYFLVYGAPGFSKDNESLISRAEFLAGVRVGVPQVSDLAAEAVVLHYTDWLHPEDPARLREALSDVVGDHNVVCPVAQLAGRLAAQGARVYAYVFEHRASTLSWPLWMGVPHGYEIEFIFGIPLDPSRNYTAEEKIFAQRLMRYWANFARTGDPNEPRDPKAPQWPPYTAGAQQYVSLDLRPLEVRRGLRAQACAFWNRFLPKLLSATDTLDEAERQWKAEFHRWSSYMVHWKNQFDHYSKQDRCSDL

| SMILES | activity, negative = inhibition |
| --- | --- |
| CC1=C(C=O)C(C)(C)CC=C1 | 1.53% |
| CC[C@]1(O)C[C@H]2CN(CCc3c([nH]c4ccccc34)[C@@](C(=O)OC)(c3cc4c(cc3OC)N(C=O)[C@H]3[C@@](O)(C(=O)OC)[C@H](OC(C)=O)[C@]5(CC)C=CCN6CC[C@]43[C@@H]65)C2)C1 | 0.925% [at 52.9 µM] |
| Cc1ccc2c(c1)C(=O)c1ccccc1C2=O | -6.5% |
| ClCCl | 0.291% |

What follows are compounds tested against Acetylcholinesterase (Homo sapiens) (UniProt P22303) (assay: Acetylcholinesterase (AChE) small molecule antagonists: enzyme-based qHTS assay (AID 1347397; note: nearly all actives have a fitted effect of over 55% in size)). Settings: Potency: AChE enzyme activity inhibition; outcome: AChE enzyme activity inhibition; series mostly up to 115 µM; activity change, negative = inhibition: at the top concentration.
In short: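 Colorimetric DTNB readout of acetylthiocholine hydrolysis, 10 min at room temperature, after 30 min room-temperature exposure of 50 mU/mL recombinant human enzyme to compound; DMSO vehicle control.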

| SMILES | Potency | activity change, negative = inhibition |
| --- | --- | --- |
| CC(C(=O)O)c1cccc(C(=O)c2ccccc2)c1 (stereo not given) | inactive |  |
| O=C(O)c1ccccc1C(c1ccc(O)cc1)c1ccc(O)cc1 | inactive |  |
| CC1Cc2ccccc2N1NC(=O)c1ccc(Cl)c(S(N)(=O)=O)c1 (stereo not given) | inactive |  |
| C/C=C(\C)C(=O)OCCc1ccccc1 |  | 0.131% |
| C[C@H]1C[C@H](O)c2ccsc2S1(=O)=O |  | -0.137% [at 53 µM] |
| CC(=O)C(=O)CC(C)C |  | 0.543% |
| CC/C=C\CCOC(=O)CCCCC |  | 0.962% |
| CCCCCN(CCCOC)C(=O)C(CCC(=O)O)NC(=O)c1ccc(Cl)c(Cl)c1 (stereo not given) |  | -0.164% [at 53 µM] |
| CCN1CCN(C(=O)N[C@@H](C(=O)N[C@@H]2C(=O)N3[C@@H]2SC(C)(C)[C@H]3C(=O)O)c2ccccc2)C(=O)C1=O |  | 0.112% [at 53 µM] |

Each compound was assayed against Acetylcholinesterase (Homo sapiens) (UniProt P22303) (assay: Acetylcholinesterase (AChE) small molecule antagonists: fluorescence cell-based qHTS assay (AID 1347398; note: nearly all actives have a fitted effect of over 50% in size)). Settings: SH-SY5Y cells; Potency: AChE activity; outcome: AChE activity; series mostly up to 115 µM; activity change, negative = inhibition: at the top concentration.
In short: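 Cellular AChE activity read as thiocholine from acetylthiocholine hydrolysis, detected by Thiolite Green fluorescence at 490/520 nm after 40 min at room temperature. Compounds were pre-incubated 30 min at 37 C on adherent SH-SY5Y cells.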

| SMILES | Potency | activity change, negative = inhibition | outcome |
| --- | --- | --- | --- |
| CC(C(=O)O)c1cccc(C(=O)c2ccccc2)c1 (stereo not given) | inactive |  |  |
| CCCCCCCCCCCCc1ccccc1O | inactive |  |  |
| CCCCCCCCOC(=O)c1ccc(O)cc1 | inactive |  |  |
| O=C(CCNNC(=O)c1ccncc1)NCc1ccccc1 |  | 27.6% [at 53.7 µM] |  |
| C/C=C(\C)C(=O)OC/C=C(\C)CCC=C(C)C |  | -1.21% |  |
| O=C(O)c1ccccc1C(c1ccc(O)cc1)c1ccc(O)cc1 | inactive |  |  |
| C#Cc1ccc(-c2ccccc2F)cc1 |  | 3.73% [at 53.7 µM] |  |
| CC(C)CCCCCOC(=O)CCS |  | -1.14% |  |
| CCCCCCCCCCCCCCCO | inactive |  |  |
| CN(N=O)C(=O)N[C@@H]1[C@@H](O)[C@H](O)[C@@H](CO)O[C@@H]1O | inactive |  |  |
| C=CCOCC(O)CCl (stereo not given) |  | 0.841% |  |
| CC1Cc2ccccc2N1NC(=O)c1ccc(Cl)c(S(N)(=O)=O)c1 (stereo not given) | inactive |  |  |
| O=C(CO)[C@@H](O)[C@H](O)[C@H](O)CO |  | 6.04% |  |
| C/C=C(\C)C(=O)OCCc1ccccc1 |  | -0.21% |  |
| CCN1C=CN(C)C1C (stereo not given) |  | -5.27% |  |
| c1ccc2[nH]ccc2c1 | inactive |  |  |
| NS(=O)(=O)c1ccc(C(=O)O)cc1 |  | 7.96% [at 53.7 µM] |  |
| O=c1c(O)c(O)c1=O |  | 2.03% |  |
| NC(=O)c1cccc([N+](=O)[O-])c1 |  | 0.829% |  |
| C[C@H]1C[C@H](O)c2ccsc2S1(=O)=O |  | 10.6% [at 53.7 µM] |  |

| SMILES | Potency | activity change, negative = inhibition | outcome |
| --- | --- | --- | --- |
| CC(=O)C(=O)CC(C)C |  | -1.66% |  |
| CCCCC(CC)COS(=O)(=O)O (stereo not given) |  | 2.44% |  |
| CCO/C=C1\N=C(c2ccccc2)OC1=O |  | 0.756% |  |
| CC(CCO)CC(C)(C)C (stereo not given) | inactive |  |  |
| C#CCN[C@@H]1CCc2ccccc21 |  |  | inactive |
| CC(C)CCCCCCCOC(=O)CCCCC(=O)OCCCCCCCC(C)C | inactive |  |  |
| Cc1ccc(-c2cc(C(F)(F)F)nn2-c2ccc(S(N)(=O)=O)cc2)cc1 | inactive |  |  |
| O=C(NCCN1CCOCC1)c1ccc(Cl)cc1 |  | 19.9% [at 53.7 µM] |  |
| CC/C=C\CCOC(=O)CCCCC |  | 1.03% |  |
| CCCCOC(=O)CCS |  | -2.03% |  |
| CCCCCN(CCCOC)C(=O)C(CCC(=O)O)NC(=O)c1ccc(Cl)c(Cl)c1 (stereo not given) |  | 4.55% [at 53.7 µM] |  |
| C=CCSSCCC |  | 1.68% |  |
| CCC(C)(O)CCCC(C)C (stereo not given) | inactive |  |  |
| Cc1cc(O)c(C(C)(C)C)cc1Sc1cc(C(C)(C)C)c(O)cc1C |  | -11.7% |  |
| CN=C(N)NC(=O)Nc1c(C)cccc1C |  | -0.0185% [at 53.7 µM] |  |
| CC1=C(C=O)C(C)(C)CC=C1 |  | 0.365% |  |
| CC[C@]1(O)C[C@H]2CN(CCc3c([nH]c4ccccc34)[C@@](C(=O)OC)(c3cc4c(cc3OC)N(C=O)[C@H]3[C@@](O)(C(=O)OC)[C@H](OC(C)=O)[C@]5(CC)C=CCN6CC[C@]43[C@@H]65)C2)C1 |  | 2.14% [at 53.7 µM] |  |
| ClCCl |  | -0.0483% |  |
| CCN1CCN(C(=O)N[C@@H](C(=O)N[C@@H]2C(=O)N3[C@@H]2SC(C)(C)[C@H]3C(=O)O)c2ccccc2)C(=O)C1=O |  | 13.2% [at 53.7 µM] |  |

What follows are compounds tested against Acetylcholinesterase (Homo sapiens) (UniProt P22303) (assay: Acetylcholinesterase (AChE) small molecule antagonists: enzyme-based qHTS assay with human liver microsomes (AID 1347399; note: nearly all actives have a fitted effect of over 60% in size)). Settings: Potency: qHTS inhibition; outcome: qHTS inhibition; series mostly up to 115 µM; activity change, negative = inhibition: at the top concentration.
In short: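 Recombinant human AChE (50 mU/mL in the enzyme mix) and human liver microsomes (0.25 mg/mL final) were preincubated with compound and NADPH (0.25 mg/mL final) for 30 min at 37 C. Acetylthiocholine/DTNB was then added; thiocholine was read colorimetrically after 10 min at room temperature.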

| SMILES | Potency | activity change, negative = inhibition | outcome |
| --- | --- | --- | --- |
| CCCCCCCCCCCCc1ccccc1O | inactive |  |  |
| CCCCCCCCOC(=O)c1ccc(O)cc1 | inactive |  |  |
| O=C(CCNNC(=O)c1ccncc1)NCc1ccccc1 |  | -0.738% [at 53 µM] |  |
| C/C=C(\C)C(=O)OC/C=C(\C)CCC=C(C)C |  | -0.128% |  |
| O=C(O)c1ccccc1C(c1ccc(O)cc1)c1ccc(O)cc1 | inactive |  |  |
| C#Cc1ccc(-c2ccccc2F)cc1 |  | -1.17% [at 53 µM] |  |
| CC(C)CCCCCOC(=O)CCS |  | 0.764% |  |
| CCCCCCCCCCCCCCCO | inactive |  |  |
| CN(N=O)C(=O)N[C@@H]1[C@@H](O)[C@H](O)[C@@H](CO)O[C@@H]1O | inactive |  |  |
| C=CCOCC(O)CCl (stereo not given) |  | 2.37% |  |
| CC1Cc2ccccc2N1NC(=O)c1ccc(Cl)c(S(N)(=O)=O)c1 (stereo not given) | inactive |  |  |
| O=C(CO)[C@@H](O)[C@H](O)[C@H](O)CO |  | 1.88% |  |
| C/C=C(\C)C(=O)OCCc1ccccc1 |  | 0.514% |  |
| CCN1C=CN(C)C1C (stereo not given) |  | 0.372% |  |
| c1ccc2[nH]ccc2c1 | inactive |  |  |
| NS(=O)(=O)c1ccc(C(=O)O)cc1 |  | -2.92% [at 53 µM] |  |
| O=c1c(O)c(O)c1=O |  | 0.482% |  |
| NC(=O)c1cccc([N+](=O)[O-])c1 |  | -1.68% |  |
| CC(=O)C(=O)CC(C)C |  | -0.166% |  |

| SMILES | Potency | activity change, negative = inhibition | outcome |
| --- | --- | --- | --- |
| CCCCC(CC)COS(=O)(=O)O (stereo not given) |  | 2.02% |  |
| CCO/C=C1\N=C(c2ccccc2)OC1=O |  | -1.77% |  |
| CC(CCO)CC(C)(C)C (stereo not given) | inactive |  |  |
| C#CCN[C@@H]1CCc2ccccc21 |  |  | inactive |
| CC(C)CCCCCCCOC(=O)CCCCC(=O)OCCCCCCCC(C)C | inactive |  |  |
| Cc1ccc(-c2cc(C(F)(F)F)nn2-c2ccc(S(N)(=O)=O)cc2)cc1 | inactive |  |  |
| O=C(NCCN1CCOCC1)c1ccc(Cl)cc1 |  | -0.124% [at 53 µM] |  |
| CC/C=C\CCOC(=O)CCCCC |  | -0.886% |  |
| CCCCOC(=O)CCS |  | -0.461% |  |
| CCCCCN(CCCOC)C(=O)C(CCC(=O)O)NC(=O)c1ccc(Cl)c(Cl)c1 (stereo not given) |  | 0.818% [at 53 µM] |  |
| C=CCSSCCC |  | 3.01% |  |
| CCC(C)(O)CCCC(C)C (stereo not given) | inactive |  |  |
| Cc1cc(O)c(C(C)(C)C)cc1Sc1cc(C(C)(C)C)c(O)cc1C |  | 2.7% |  |
| CN=C(N)NC(=O)Nc1c(C)cccc1C |  | 0.336% [at 53 µM] |  |
| CC1=C(C=O)C(C)(C)CC=C1 |  | -0.162% |  |
| CC[C@]1(O)C[C@H]2CN(CCc3c([nH]c4ccccc34)[C@@](C(=O)OC)(c3cc4c(cc3OC)N(C=O)[C@H]3[C@@](O)(C(=O)OC)[C@H](OC(C)=O)[C@]5(CC)C=CCN6CC[C@]43[C@@H]65)C2)C1 |  | -0.153% [at 53 µM] |  |
| Cc1ccc2c(c1)C(=O)c1ccccc1C2=O |  | 0.313% |  |
| ClCCl |  | 0.485% |  |
| CCN1CCN(C(=O)N[C@@H](C(=O)N[C@@H]2C(=O)N3[C@@H]2SC(C)(C)[C@H]3C(=O)O)c2ccccc2)C(=O)C1=O |  | 0.728% [at 53 µM] |  |

Reference: PubChem BioAssay (Tox21)
